What all share (assay): NCI-60 one-dose screen, 48 h (100 = growth as untreated, 0 = no growth, -100 = all killed)
Common to all, as to conditions: 10 µM unless noted

The subject of assay [1] is HCT-15 colon.
In assay [2] the test system is HT29 colon.
Assay [3] concerns SNB-75 CNS.
The subject of assay [4] is SNB-19 CNS.
The subject of assay [5] is U251 CNS.
In assay [6] the test system is PC-3 prostate.
Assay [7] concerns SK-MEL-5 melanoma.
Assay [8] relates to UACC-62 melanoma.
Assay [9] relates to LOX IMVI melanoma.
The subject of assay [10] is SK-MEL-28 melanoma.
Assay [11] relates to SK-MEL-2 melanoma.
For assay [12], the system named is EKVX NSCLC.
For assay [13], the system named is SN12C renal.
Assay [14] has as its system UO-31 renal.
Assay [15] concerns TK-10 renal.
Assay [16] deals with ACHN renal.
Assay [17] has as its system CAKI-1 renal.
For assay [18], the system named is A498 renal.
In assay [19] the test system is CCRF-CEM leukemia.
For assay [20], the system named is MOLT-4 leukemia.

About 83,000 compounds went through this panel and 20% of them were active in at least one assay; those are over-represented in the sample as a whole.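 Plates (96-well) were seeded with cells, treated with compound at one concentration, and incubated for 48 hours before percent growth was determined.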 Values without a mark were called inactive. Calls of active or inactive are those of the source. Rule for the calls: active = growth percent below 10; inactive = the rest.

As to `C[C@@H]1CC[C@@]2(OC1)O[C@H]1C[C@H]3[C@@H]4CC=C5C[C@@H](O[C@@H]6O[C@H](CO)[C@@H](O[C@@H]7O[C@@H](CO)[C@H](O)[C@H]7O)[C@H](O)[C@H]6O[C@@H]6O[C@@H](C)[C@H](O)[C@@H](O)[C@H]6O)CC[C@]5(C)[C@H]4CC[C@]3(C)[C@H]1[C@@H]2C`, the growth in [1] is -84.8% (active); in assay [2], -61.2% (active); in assay [3], -94.3% (active); in assay [4], -81.7% (active); in [5], -97.7% (active); in assay [6] it was -90.2% (active). Further, the growth in [7] was -89.7% (active); in assay [8], -98% (active); in assay [9], -96.7% (active); in assay [10], -96.9% (active); in assay [11], -87% (active); in assay [12], -66.6% (active). For the same compound, the growth was -97.4% (active) in [13]; -99.5% (active) in [14]; -81.2% (active) in assay [15]; -98.3% (active) in assay [16]; -93.4% (active) in [17]; -95.6% (active) in assay [18]. Further, the growth in [19] is -74.2% (active); in assay [20] it was -60% (active).
With `COc1ccc(/C(C)=C(\c2ccc(OCCN3CCCCCC3)cc2)c2ccc(OC(=O)c3ccccc3)cc2)cc1`, the growth in assay [1] was 12.1%; in assay [2] it was -3.62% (active); in [3], 83.3%; in [4], 62.8%; in [5], 31.7%; in [6] it was 39.6%. The growth in assay [7] is 42.8%; in [8] it was 19.1%; in assay [9], -51% (active); in assay [10], 54.9%; in assay [11], 54.6%; in assay [12], 74.4%. The growth is 56.2% in [13]; 26.2% in assay [14]; 74.5% in [15]; 72.3% in assay [16]; 52.9% in assay [17]; 82.1% in assay [18]. Besides, the growth was 26.8% in assay [19] and 17.4% in [20].
In the case of `C=CC(=O)N1CCN(c2ccc3cccc(NC(=O)c4cnc(C)cn4)c3n2)CC1`, the growth is 21.3% in [1]; 51.3% in assay [2]; 15.4% in [3]; 62.4% in [4]; 32.1% in [5]; 43.5% in assay [6]. For the same compound, the growth was 61.4% in assay [7]; 26.9% in assay [8]; 33.4% in [9]; 68% in assay [10]; 29.7% in assay [11]; 66.6% in [12]. Further, the growth in assay [13] was 9.63% (active); in assay [14], 0.645% (active); in assay [15] it was 23.2%; in [16], 5.43% (active); in assay [17] it was 4.05% (active); in assay [18] it was -12.7% (active). In addition, the growth in assay [19] is 32.1%; in assay [20], 35.7%.
As to `Fc1ccc(COc2ccc(Nc3ncnc4sc5c(c34)CCCC5)cc2)cc1`, the growth in [1] was 92.6%; in [2], 77.8%; in [3], 113%; in assay [4], 100%; in [5], 90.8%; in [6], 72.2%. Further, the growth in assay [7] is 95.5%; in assay [8] it was 72.1%; in [9], 99.5%; in assay [10] it was 91.5%; in [11], 84.4%; in assay [12], 94.3%. Besides, the growth in assay [13] was 81.1%; in assay [14] it was 78.5%; in assay [15], 84%; in assay [16] it was 95.2%; in [17], 99.6%; in assay [18], 86.2%. In addition, the growth is 97.6% in [19] and 87.4% in assay [20].
`CCOC(=O)C1=C(C)N=C2SC=C(c3ccccc3)N2[C@H]1c1cn[nH]c1-c1ccc(Cl)cc1`: the growth in assay [1] is 24.6%; in assay [2], 36.8%; in assay [3] it was 73.8%; in assay [4], 59.2%; in assay [5], 31.2%; in [6], 34.7%. The growth is 49.7% in [7]; 36.2% in assay [8]; 5.54% (active) in [9]; 75.2% in [10]; 65.6% in [11]; 72.3% in [12]. Moreover, the growth was 48.8% in assay [13]; -33% (active) in [14]; 63.3% in [15]; 41.1% in assay [16]; -15.1% (active) in assay [17]; 68.8% in assay [18]. In addition, the growth was -19.8% (active) in assay [19] and -7.33% (active) in assay [20].
As for `CCC(C)Nc1ccc(NC(C)CC)cc1` (stereo not given), the growth in assay [1] was 97.7%; in [2], 71.5%; in assay [3], 83.2%; in [4] it was 101%; in assay [5], 87.9%; in assay [6] it was 80.7%. Also, the growth is 100% in assay [7]; 87.1% in assay [8]; 74% in assay [9]; 104% in assay [10]; 91.6% in assay [11]; 86% in [12]. In addition, the growth in assay [13] was 19.8%; in assay [14] it was 84.4%; in assay [15], 107%; in [16], 85.5%; in assay [17], 96.2%; in assay [18], 97.5%. Besides, the growth is 79% in assay [19] and 59.1% in [20].
As to `O=C(N/N=C/c1ccc([N+](=O)[O-])cc1)c1ccc2nc(-c3ccc(Cl)cc3)[nH]c2c1`, the growth was 29.9% in assay [1]; 8.25% (active) in assay [2]; 69.3% in [3]; 52% in assay [4]; 22.3% in [5]; 21.4% in assay [6]. Besides, the growth in assay [7] is 2.58% (active); in [8], 43.7%; in [9], -0.908% (active); in [10] it was 45.3%; in assay [11] it was 66.7%; in assay [12] it was 49%. The growth was 19.6% in [13]; 42.6% in [14]; 89.8% in [15]; 32.3% in assay [16]; 42.7% in assay [17]; -0.501% (active) in assay [18]. Further, the growth is 9.87% (active) in assay [19] and 4.24% (active) in [20].

The values above are taken from PubChem BioAssay (NCI).
